Results published in the supplement of paper PMC9942566.
Structures can show the parent of a compound that is named as a salt. ± gives the standard deviation of the averaged measurements.

Tested on: Serratia marcescens K904 PosmB-luxCDABE reporter (pMQ747)
Experiment: PosmB-lux reporter fold induction (RLU/OD600 relative to no-compound control), highest over Biolog concentrations; higher = stronger Rcs reporter activation
Details: Biolog plate: PM11; well positions: C1-4; wild type K904; 4 h
Experimental: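 Serratia marcescens K904 (wild type) or its isogenic ΔrcsB mutant, carrying the Rcs-dependent PosmB-luxCDABE reporter plasmid pMQ747, was grown in LB at OD600 0.1 in Biolog Phenotype MicroArray plates PM11-20 for 4 h at 30-32°C. Each compound is present at 3-4 proprietary concentrations (not stated); per the Fig. S1 legend the value given is the highest fold over those wells. Three independent trials.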

Row | Compound | PosmB-lux reporter fold induction
1 | Cc1c(N)nc([C@H](CC(N)=O)NC[C@H](N)C(N)=O)nc1C(=O)N[C@H](C(=O)N[C@H](C)[C@@H](O)[C@H](C)C(=O)N[C@H](C(=O)NCCc1nc(-c2nc(C(=O)NCCC[S+](C)C)cs2)cs1)[C@@H](C)O)[C@@H](OC1OC(CO)C(O)C(O)C1OC1OC(CO)C(O)C(OC(N)=O)C1O)c1cnc[nH]1 (stereo not given in full) [Bleomycin] | 1.6 ± 0.14

Same assay, conditions: Biolog plate: PM11; well positions: G9-12; wild type K904; 4 h

Row | Compound | PosmB-lux reporter fold induction
2 | O=[Te]([O-])[O-].[K+].[K+] [Potassium tellurite] | 1.58 ± 0.69

Same assay, conditions: Biolog plate: PM13; well positions: A9-12; wild type K904; 4 h

Row | Compound | PosmB-lux reporter fold induction
3 | [Cl][Ni][Cl] [Nickel chloride] | 1.33 ± 0.21

Same assay, conditions: Biolog plate: PM13; well positions: B9-12; wild type K904; 4 h

Row | Compound | PosmB-lux reporter fold induction
4 | CCn1cc(C(=O)O)c(=O)c2cc3c(cc21)OCO3 [Oxolinic acid] | 2.12 ± 0.57

Same assay, conditions: Biolog plate: PM13; well positions: C9-12; wild type K904; 4 h

Row | Compound | PosmB-lux reporter fold induction
5 | [K+].[K+].[O]=[Cr](=[O])([O-])[O-] [Potassium chromate] | 2.55 ± 0.8

Same assay, conditions: Biolog plate: PM13; well positions: E5-8; wild type K904; 4 h

Row | Compound | PosmB-lux reporter fold induction
6 | CN[C@@H]1[C@@H](O)[C@@H](O[C@@H]2[C@@H](O)[C@H](O[C@H]3O[C@H]([C@@H](C)O)[C@@H](O)[C@H](O)[C@H]3N)[C@@H](N)C[C@H]2N)OC[C@]1(C)O [Geneticin (G418)] | 1.38 ± 0.22

Same assay, conditions: Biolog plate: PM14; well positions: B5-8; wild type K904; 4 h

Row | Compound | PosmB-lux reporter fold induction
7 | CCCCc1ccc(C(=O)O)nc1 [Fusaric acid] | 3.83 ± 1.8

Same assay, conditions: Biolog plate: PM14; well positions: B9-12; wild type K904; 4 h

Row | Compound | PosmB-lux reporter fold induction
8 | O=[As]([O-])([O-])[O-].[Na+].[Na+].[Na+] [Sodium arsenate] | 2.1 ± 0.74

Same assay, conditions: Biolog plate: PM14; well positions: C9-12; wild type K904; 4 h

Row | Compound | PosmB-lux reporter fold induction
9 | N#CO [Sodium cyanate] | 2.06 ± 0.13

Same assay, conditions: Biolog plate: PM14; well positions: D1-4; wild type K904; 4 h

Row | Compound | PosmB-lux reporter fold induction
10 | [Cl][Cd][Cl] [Cadmium chloride] | 1.35 ± 0.73

Same assay, conditions: Biolog plate: PM14; well positions: D5-8; wild type K904; 4 h

Row | Compound | PosmB-lux reporter fold induction
11 | O=C(O)CI [Iodoacetate] | 1.93 ± 0.39

Same assay, conditions: Biolog plate: PM14; well positions: D9-12; wild type K904; 4 h

Row | Compound | PosmB-lux reporter fold induction
12 | [Na+].[Na+].[O]=[Cr](=[O])([O-])[O][Cr](=[O])(=[O])[O-] [Sodium dichromate] | 1.55 ± 0.067

Same assay, conditions: Biolog plate: PM14; well positions: G9-12; wild type K904; 4 h

Row | Compound | PosmB-lux reporter fold induction
13 | O=[N+]([O-])[O-].[Na+] [Sodium nitrate] | 3.75 ± 1.3

Same assay, conditions: Biolog plate: PM15; well positions: E9-12; wild type K904; 4 h

Row | Compound | PosmB-lux reporter fold induction
14 | C[n+]1ccc(-c2cc[n+](C)cc2)cc1 [Methyl viologen] | 1.4 ± 0.25

Same assay, conditions: Biolog plate: PM15; well positions: H1-4; wild type K904; 4 h

Row | Compound | PosmB-lux reporter fold induction
15 | O=[N+]([O-])c1ncc[nH]1 [2-Nitroimidazole] | 1.17 ± 0.56

Same assay, conditions: Biolog plate: PM16; well positions: C1-4; wild type K904; 4 h

Row | Compound | PosmB-lux reporter fold induction
16 | CN(C)S(=O)(=O)N(SC(F)(Cl)Cl)c1ccccc1 [dichlofluanid] | 1.03 ± 0.34

Same assay, conditions: Biolog plate: PM16; well positions: C9-12; wild type K904; 4 h

Row | Compound | PosmB-lux reporter fold induction
17 | CCCCCCCCCCCCCCCC[n+]1ccccc1 [cetylpyridinium] | 1.47 ± 0.48

Same assay, conditions: Biolog plate: PM16; well positions: D1-4; wild type K904; 4 h

Row | Compound | PosmB-lux reporter fold induction
18 | O=[N+]([O-])c1ccc(Cl)c([N+](=O)[O-])c1 [1-chloro-2,4-dinitrobenzene] | 1.37 ± 0.54

Same assay, conditions: Biolog plate: PM16; well positions: F1-4; wild type K904; 4 h

Row | Compound | PosmB-lux reporter fold induction
19 | O=[Te]([O-])[O-].[K+].[K+] [potassium tellurite] | 1.75 ± 1.1

Same assay, conditions: Biolog plate: PM16; well positions: F5-8; wild type K904; 4 h

Row | Compound | PosmB-lux reporter fold induction
20 | O=[Se]([O-])[O-].[Na+].[Na+] [sodium selenite] | 1.03 ± 0.38

Same assay, conditions: Biolog plate: PM17; well positions: A5-8; wild type K904; 4 h

Row | Compound | PosmB-lux reporter fold induction
21 | NC(CCl)C(=O)O [b-chloro-L-alanine hydrochloride] | 1.57 ± 0.59

Same assay, conditions: Biolog plate: PM17; well positions: B5-8; wild type K904; 4 h

Row | Compound | PosmB-lux reporter fold induction
22 | CNC1CC(N)C(O)C(OC2OC(CO)C(O)C3OC4(OC(C(N)CO)C(O)C(O)C4O)OC23)C1O (stereo not given) [hygromycin B] | 1.46 ± 0.35

Same assay, conditions: Biolog plate: PM17; well positions: C1-4; wild type K904; 4 h

Row | Compound | PosmB-lux reporter fold induction
23 | Nc1ccncc1 [4-aminopyridine] | 10.2 ± 7.7

Same assay, conditions: Biolog plate: PM17; well positions: D1-4; wild type K904; 4 h

Row | Compound | PosmB-lux reporter fold induction
24 | CC1=C(C(=O)Nc2ccccc2)S(=O)(=O)CCO1 [oxycarboxin] | 2.25 ± 0.26

Same assay, conditions: Biolog plate: PM17; well positions: D5-8; wild type K904; 4 h

Row | Compound | PosmB-lux reporter fold induction
25 | Nc1ncn[nH]1 [3-amino-1,2,4-triazole] | 1.11 ± 0.18

Same assay, conditions: Biolog plate: PM17; well positions: G1-4; wild type K904; 4 h

Row | Compound | PosmB-lux reporter fold induction
26 | O=C(O)CCCc1ccc(N(CCCl)CCCl)cc1 [chlorambucil] | 1.34 ± 0.1

Same assay, conditions: Biolog plate: PM18; well positions: C9-12; wild type K904; 4 h

Row | Compound | PosmB-lux reporter fold induction
27 | Oc1c(Cl)c(Cl)c(Cl)c(Cl)c1Cl [pentachloro-phenol] | 1.04 ± 0.25

Same assay, conditions: Biolog plate: PM18; well positions: E5-8; wild type K904; 4 h

Row | Compound | PosmB-lux reporter fold induction
28 | [O-][I+3]([O-])([O-])O [sodium m-periodate] | 2.47 ± 0.4

Same assay, conditions: Biolog plate: PM18; well positions: F1-4; wild type K904; 4 h

Row | Compound | PosmB-lux reporter fold induction
29 | NNC(N)=O [semicarbazide] | 3.39 ± 0.38

Same assay, conditions: Biolog plate: PM18; well positions: G1-4; wild type K904; 4 h

Row | Compound | PosmB-lux reporter fold induction
30 | Oc1cc(Cl)ccc1Oc1ccc(Cl)cc1Cl [triclosan] | 1.45 ± 0.61

Same assay, conditions: Biolog plate: PM18; well positions: G5-8; wild type K904; 4 h

Row | Compound | PosmB-lux reporter fold induction
31 | Nc1n[nH]c(N)n1 [3,5-diamino-1,2,4-triazole (Guanazole)] | 1.96 ± 0.29

Same assay, conditions: Biolog plate: PM18; well positions: H5-8; wild type K904; 4 h

Row | Compound | PosmB-lux reporter fold induction
32 | Oc1ccccc1-c1ccccc1 [2-phenylphenol] | 2.88 ± 0.52

Same assay, conditions: Biolog plate: PM18; well positions: H9-12; wild type K904; 4 h

Row | Compound | PosmB-lux reporter fold induction
33 | CC1=CC(=O)c2c(O)cccc2C1=O [plumbagin] | 0.936 ± 0.027

Same assay, conditions: Biolog plate: PM20; well positions: C5-8; wild type K904; 4 h

Row | Compound | PosmB-lux reporter fold induction
34 | CN1[C@@H]2CC[C@H]1C[C@@H](OC(=O)C(CO)c1ccccc1)C2 (stereo not given in full) [atropine] | 2.56 ± 0.59

Same assay, conditions: Biolog plate: PM20; well positions: E5-8; wild type K904; 4 h

Row | Compound | PosmB-lux reporter fold induction
35 | CCCCCCCCCCCCNC(=N)N [dodine] | 1.94 ± 0.27

Same assay, conditions: Biolog plate: PM20; well positions: F1-4; wild type K904; 4 h

Row | Compound | PosmB-lux reporter fold induction
36 | O=c1cc(O)c2ccccc2o1 [4-hydroxyl-coumarin] | 2.25 ± 0.64

Same assay, conditions: Biolog plate: PM20; well positions: G1-4; wild type K904; 4 h

Row | Compound | PosmB-lux reporter fold induction
37 | O=C1C2CC=CCC2C(=O)N1SC(Cl)(Cl)Cl (stereo not given) [captan] | 2.3 ± 0.41

Same assay, conditions: Biolog plate: PM20; well positions: G9-12; wild type K904; 4 h

Row | Compound | PosmB-lux reporter fold induction
38 | Oc1cccc2cccnc12 [8-hydroxy-quinoline] | 2.7 ± 0.72

Same assay, conditions: Biolog plate: PM20; well positions: H1-4; wild type K904; 4 h

Row | Compound | PosmB-lux reporter fold induction
39 | O=C1C=C2C(=CCOC2O)O1 (stereo not given) [patulin] | 1.71 ± 0.23

Same assay, conditions: Biolog plate: PM20; well positions: H5-8; wild type K904; 4 h

Row | Compound | PosmB-lux reporter fold induction
40 | Cc1ccc(N(SC(F)(Cl)Cl)S(=O)(=O)N(C)C)cc1 [tolylfluanid] | 1.32 ± 0.14
